Screens as filed in PubChem BioAssay.
This is one part of a sample in which hits are shown more often than they occur.
Dicer processing: blocks human Dicer maturation of pre-miR-21; Q9UPY3; cat-ELCCA pre-miR-21 Dicer processing, chemiluminescence; hits give high values; z-score at 25 µM; 47,000 compounds, 6% hits; AID 1347074; in the data active means z-score above about 3, passing the limit was not always enough;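 further: plate controls were vehicle for no effect and no enzyme for full effect; higher signal means more uncleaved substrate so more Dicer inhibition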
Target sequence (Q9UPY3 whole entry, looked up): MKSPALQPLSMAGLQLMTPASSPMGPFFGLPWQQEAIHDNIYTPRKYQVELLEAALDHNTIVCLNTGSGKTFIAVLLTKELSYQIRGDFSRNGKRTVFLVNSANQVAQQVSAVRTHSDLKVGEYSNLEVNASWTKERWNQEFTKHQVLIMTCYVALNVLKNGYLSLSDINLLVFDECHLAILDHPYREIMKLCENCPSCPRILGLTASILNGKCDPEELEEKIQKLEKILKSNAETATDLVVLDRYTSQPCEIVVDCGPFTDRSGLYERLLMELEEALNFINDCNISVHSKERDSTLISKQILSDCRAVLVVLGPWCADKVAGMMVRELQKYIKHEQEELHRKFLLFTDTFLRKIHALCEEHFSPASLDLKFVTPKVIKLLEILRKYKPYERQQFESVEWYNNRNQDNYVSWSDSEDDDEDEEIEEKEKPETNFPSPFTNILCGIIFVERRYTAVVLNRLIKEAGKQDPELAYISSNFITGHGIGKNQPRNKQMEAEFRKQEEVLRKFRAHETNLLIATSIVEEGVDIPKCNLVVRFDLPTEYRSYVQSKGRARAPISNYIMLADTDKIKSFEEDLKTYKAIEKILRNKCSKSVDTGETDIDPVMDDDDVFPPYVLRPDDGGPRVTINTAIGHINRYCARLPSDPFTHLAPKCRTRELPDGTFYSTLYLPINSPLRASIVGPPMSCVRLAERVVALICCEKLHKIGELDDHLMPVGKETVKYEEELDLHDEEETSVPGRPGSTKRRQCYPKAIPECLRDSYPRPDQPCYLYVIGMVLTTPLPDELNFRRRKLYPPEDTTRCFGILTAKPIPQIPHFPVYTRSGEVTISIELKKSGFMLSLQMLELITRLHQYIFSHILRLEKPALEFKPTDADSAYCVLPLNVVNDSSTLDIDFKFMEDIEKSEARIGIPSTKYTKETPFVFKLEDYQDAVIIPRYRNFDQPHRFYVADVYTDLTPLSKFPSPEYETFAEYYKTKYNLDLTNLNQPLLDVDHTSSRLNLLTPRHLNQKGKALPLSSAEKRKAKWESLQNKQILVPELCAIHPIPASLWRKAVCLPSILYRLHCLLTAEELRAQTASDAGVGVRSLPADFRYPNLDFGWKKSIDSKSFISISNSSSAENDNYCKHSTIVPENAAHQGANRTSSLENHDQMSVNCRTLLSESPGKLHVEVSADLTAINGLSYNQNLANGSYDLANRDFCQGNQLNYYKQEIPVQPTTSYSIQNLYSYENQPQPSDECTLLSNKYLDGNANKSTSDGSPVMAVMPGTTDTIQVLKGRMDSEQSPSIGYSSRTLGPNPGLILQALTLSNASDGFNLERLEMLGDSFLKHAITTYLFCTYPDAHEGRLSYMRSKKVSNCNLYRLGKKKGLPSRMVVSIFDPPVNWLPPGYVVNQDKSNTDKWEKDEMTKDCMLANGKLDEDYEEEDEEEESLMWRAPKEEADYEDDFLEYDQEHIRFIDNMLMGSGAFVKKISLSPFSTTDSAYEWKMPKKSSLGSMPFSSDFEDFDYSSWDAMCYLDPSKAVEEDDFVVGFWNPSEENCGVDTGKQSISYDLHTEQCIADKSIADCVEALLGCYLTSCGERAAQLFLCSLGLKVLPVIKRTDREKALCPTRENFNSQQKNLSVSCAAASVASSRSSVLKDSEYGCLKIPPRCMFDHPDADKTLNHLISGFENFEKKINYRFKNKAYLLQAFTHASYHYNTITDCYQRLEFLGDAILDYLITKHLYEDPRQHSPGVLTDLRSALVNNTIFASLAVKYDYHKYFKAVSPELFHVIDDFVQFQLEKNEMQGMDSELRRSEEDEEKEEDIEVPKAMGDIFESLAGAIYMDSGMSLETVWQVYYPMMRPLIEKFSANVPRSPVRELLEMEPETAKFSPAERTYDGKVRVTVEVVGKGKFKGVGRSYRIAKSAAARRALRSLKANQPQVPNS
An asterisk follows results filed as active.

For O=C(c1nn2c(c1Cl)NC(c1ccco1)CC2C(F)(F)F)N1CCN(c2ccccc2)CC1 (centres undefined) the results were Dicer processing 5.3*.
O=C(NNc1cc(Cl)ccc1Cl)c1sccc1Cl was read as Dicer processing 5.17*.
Screening CSc1nnc2c(n1)OC(C)=Nc1ccccc1-2 returned Dicer processing 0.37.
For O=C(NC(=O)c1c(Cl)cccc1Cl)Nc1c(F)cc(F)cc1Br the results were Dicer processing -0.58.
Screening Cc1ccc(C(=O)CC2(O)C(=O)Nc3ccc(C)cc32)c(C)c1 (centres undefined) returned Dicer processing -0.09.
For S=C(NNc1ccccc1)Nc1c(Cl)cccc1Cl the results were Dicer processing -2.56.
Screening Cc1nn(Cc2ccc(C(=O)O)cc2)c(C)c1Br returned Dicer processing 0.84.
For Cc1cc(C)nc(N2N=C(C(C)(C)C)CC2=O)n1 the results were Dicer processing 0.57.
CCNc1nc(SCC(=O)NC(=O)Nc2ccccc2)nc2sc3c(c12)CCN(C)C3 was read as Dicer processing 2.04.
CCCCCn1c(C)nc2c(sc3nc4c(cc32)COC(C)(C)C4)c1=O was read as Dicer processing 1.92.
Screening Cc1[nH]nc2c1C(c1ccccc1OCc1ccc(Cl)cc1)C(C#N)=C(N)O2 (centres undefined) returned Dicer processing -3.79.
c1ccc2[nH]c(CN3CCCCC3)nc2c1 was read as Dicer processing -0.54.
CC(C)n1c(/C=C/[C@H](O)C[C@H](O)CC(=O)O)c(-c2ccc(F)cc2)c2ccccc21 was read as Dicer processing -0.68.
Cc1cc(Cl)cc(Cl)c1CNC(=O)c1c(C(F)(F)F)ccnc1OCC(F)(F)F was read as Dicer processing -0.21.
For CN(C)/C=C(\Sc1nnc(N)s1)C(=O)Nc1ccc(F)c(F)c1F the results were Dicer processing 0.03.
Screening COC(=O)CNC(=O)c1cccnc1Sc1ccccc1 returned Dicer processing -0.17.
`CCN(CC)c1ccc(C#N)cc1[N+](=O)[O-]` gave Dicer processing 0.04.
For O=C(NNC(=O)c1cccs1)c1csc(COc2ccc(C3SCCS3)cc2)n1 the results were Dicer processing 2.65.
For Cc1ccccc1Cn1c(SC(C)C(=O)O)nc2c1c(=O)n(C)c(=O)n2C (centres undefined) the results were Dicer processing 0.7.
For C/C(Cc1ncn(-c2cc(C)on2)n1)=N\OC(=O)Nc1ccc(Cl)cc1 the results were Dicer processing 0.88.
For O=C(c1ccccc1)c1ccc2c(c1)OCCCO2 the results were Dicer processing 0.39.
Cc1ccc2c(c1C)NC(=O)CC(c1ccccc1O)=N2 was read as Dicer processing 1.55.
For CN(C)C=Nc1ccc2nnc(-c3ccccc3)n2n1 the results were Dicer processing 0.91.
For O=C(O)c1c(O)cnc2ccccc12 the results were Dicer processing -0.36.
For O=C(CSc1nc2sc3c(c2c(=O)[nH]1)CCCC3)N1CCN(CCO)CC1 the results were Dicer processing 1.7.
Screening N#Cc1sc(C(N)=O)c(-c2ccco2)c1-c1ccco1 returned Dicer processing -1.63.
COc1ccc(-c2nc(-c3ccccn3)no2)cc1OC was read as Dicer processing 1.16.
Screening CC(=O)OCC(CCn1cnc2cnc(N)nc21)COC(C)=O returned Dicer processing 3.4.
For COC(=O)C1=C(C)NC2=C(C(=O)CC(c3ccc(OC)c(OC)c3)C2)C1c1ccc(F)cc1 (centres undefined) the results were Dicer processing 4.48*.
Screening O=C1CC(Sc2nc3ccccc3s2)C(=O)N1c1ccc(F)cc1 (centres undefined) returned Dicer processing 0.89.
Oc1ccccc1-c1nc(/C=C/c2ccccc2Cl)no1 was read as Dicer processing 12.9.
Screening COc1ccccc1-c1nc2c3c4c(sc3ncn2n1)CCCC4 returned Dicer processing 1.25.
Cc1nn(-c2ccccc2)c2c1C(c1ccccc1Cl)C(C#N)=C(N)O2 (centres undefined) was read as Dicer processing -5.02.
COc1ccc(C2c3c(oc4ccccc4c3=O)C(=O)N2c2ccccn2)cc1 (centres undefined) was read as Dicer processing 4.11*.
Screening CCOc1ccc2noc3c2c1C(=O)c1ccccc1-3 returned Dicer processing -0.35.
For CCOC(=O)C(NC(=O)Nc1ccccc1)(Nc1cccc(C)c1)C(F)(F)F (centres undefined) the results were Dicer processing -1.3.
CCSc1nc2c(c(=O)n1C)C1(CCCC1)Cc1ccccc1-2 was read as Dicer processing 6.18*.
For COc1ccc(Oc2c(Cl)cnn(-c3ccc(Cl)cc3)c2=O)cc1 the results were Dicer processing 1.18.
Screening OC(CN1CCN(Cc2ccc3c(c2)OCO3)CC1)Oc1ccc(C(F)(F)F)cc1 (centres undefined) returned Dicer processing -2.73.
CCN(CC)c1ccc(NS(=O)(=O)c2ccccc2)cc1 was read as Dicer processing 4.78*.
Screening c1ccc(CN2CCN(C3CCCC3)CC2)cc1 returned Dicer processing -0.01.
Screening CCOC(=O)C(=O)N(c1ccccc1)C1CC(C)N(C(=O)C(C)C)c2ccccc21 (centres undefined) returned Dicer processing 0.79.
`CC1(C)CC(=O)C2=C(C1)Nc1ccccc1NC2c1cccc(F)c1` (centres undefined) gave Dicer processing 2.02.
For Nc1ccc(Cl)c(-c2nc3ccccc3[nH]2)c1 the results were Dicer processing 0.01.
Screening COc1ccc(C)c(NC(=O)NCc2ccccc2)c1 returned Dicer processing -0.78.
Cc1ccccc1-c1noc(-c2cccs2)n1 was read as Dicer processing -1.57.
O=C1CC(c2ccccc2)Sc2nc(-c3ccc(F)cc3)nn21 (centres undefined) was read as Dicer processing -0.47.
For Cc1nn(-c2cc(Cl)ccc2Cl)c(N)c1C(N)=S the results were Dicer processing 0.75.
COCCOC(=O)C1=C(C)NC2=C(C(=O)CC(C)(C)C2)C1c1ccc(OC)c(OC)c1 (centres undefined) was read as Dicer processing 3.71*.
Nc1ccc2nc(-c3ccc(-c4nc5ccc(N)cc5[nH]4)cc3)[nH]c2c1 was read as Dicer processing 0.33.
Screening CN(C)/C=C(\C#N)Sc1nnc(-n2cccc2)s1 returned Dicer processing -2.4.
`COc1ccc(C2C(C#N)=C(N)OC3=C2C(=O)CC(C)(C)C3)cc1OCc1ccccc1` (centres undefined) gave Dicer processing 3.02*.
For Oc1ccccc1CNc1nc2ccccc2n1CCN1CCOCC1 the results were Dicer processing 4.09*.
CC(=O)c1sc2nc(C)cc(C)c2c1N was read as Dicer processing -1.58.
For O=C(O)CCCN1C(=O)c2cccc3cccc(c23)C1=O the results were Dicer processing 2.06.
COc1ccccc1NC(=O)c1c(NC(=O)c2ccco2)sc2c1CCC2 was read as Dicer processing 0.05.
Cc1cc(C)c2c(c1)-c1cc(C)nn1C(c1ccc(O)cc1O)N2 (centres undefined) was read as Dicer processing 1.41.
Screening O=c1cc(CSc2ccc(Cl)cc2)nc(N2CCN(Cc3ccc4c(c3)OCO4)CC2)[nH]1 returned Dicer processing 2.8.
Screening CCOC(=O)c1c(C)n(C)c2ccc(OCC(O)CN3CCOCC3)cc12 (centres undefined) returned Dicer processing 1.89.
`CC(=O)c1ccc(OS(=O)(=O)CS(=O)(=O)Oc2ccc(C(C)=O)cc2)cc1` gave Dicer processing 0.5.
For CCOC(=O)/C(C#N)=C/c1c2ccccc2cc2ccccc12 the results were Dicer processing 5.2.
For O=C(Cn1c(NCCO)nc2ccccc21)c1cccc2ccccc12 the results were Dicer processing 4.25*.
For C=CCN1C(=O)C2(/C(=C(/O)c3ccc(C)cc3)C(=O)C(=O)N2CCCN(C)C)c2ccccc21 (centres undefined) the results were Dicer processing 1.6.
O=C(NCc1ccc(F)cc1)c1nn2c(c1Cl)NC(c1ccco1)CC2C(F)(F)F (centres undefined) was read as Dicer processing 5.07*.
COCc1nnc(NC(=O)c2ccco2)s1 was read as Dicer processing 0.86.
Screening O=S(=O)(Nc1ccc(F)c(Cl)c1)c1ccccc1Oc1ccc(Cl)cc1Cl returned Dicer processing -0.21.
Screening Cc1cc2n(n1)C(c1ccc(O)c(O)c1)Nc1ccccc1-2 (centres undefined) returned Dicer processing 6.61*.
